Assay results taken from PubChem BioAssay (Tox21).
Records with an inconclusive call do not appear. Active and inactive are the calls of the source. Unless noted, the call rests on the fitted dose curve; in most records, active means well fitted curve in the direction sought with a large enough effect in the repeat runs; inconclusive means weak or mixed curves; inactive means no such curve, though single readings can be large; an effect the other way counts as inactive or inconclusive.

Experiments:
[1] = qHTS assay to identify small molecule HDAC inhibitors - cell viability counter screen (AID 1259365); further: series mostly up to about 92 µM; nearly all actives have a fitted effect of over 50% in size
How it was run: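 Viability readout: CellTiter-Glo luminescence. Wild-type HCT-116 cells, 2hr compound treatment following overnight attachment at 37 C.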

[2] = qHTS assay to identify small molecule agonists of the sonic hedgehog signaling (Shh) pathway - cell viability counter screen (AID 1259366); further: nearly all actives have a fitted effect of over 50% in size
How it was run: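 Viability measured fluorometrically (CellTiter-Fluor, 1hr, 37C) in 3T3 Gli1-Luc reporter cells after 23hr compound exposure within a 24hr incubation at 37C/5% CO2.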

[3] = qHTS assay to identify small molecule antagonists of the sonic hedgehog signaling (Shh) pathway - cell viability counter screen (AID 1259367); further: nearly all actives have a fitted effect of over 55% in size
How it was run: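 Using CellTiter-Fluor, viability of Gli1-Luc reporter 3T3 cells is read by fluorescence in the wells used for the Shh luciferase assay. Treatment lasts 23 hr with conditioned medium, then reagent 1 hr at 37C.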

[4] = qHTS assay to identify small molecule agonists of the sonic hedgehog signaling (Shh) pathway (AID 1259368; calls by dose curve;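 further: NIH/3T3-derived 3T3Gli1-Luc cells carrying a stable Gli1-driven firefly luciferase reporter; series mostly up to about 92 µM; nearly all actives have a fitted effect of over 15% in size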)
How it was run: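 Luminescent signal was taken as a measure of Gli1-controlled luciferase expression in stably transfected NIH/3T3-derived cells that had been treated for 24 hr with compounds delivered in DMSO.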

[5] = qHTS assay to identify small molecule antagonists of the sonic hedgehog signaling (Shh) pathway (AID 1259369; calls by dose curve; further: nearly all actives have a fitted effect of over 45% in size)
How it was run: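 Screening used 3T3Gli1-Luc cells at 2,000 per well, compounds delivered in DMSO, and conditioned medium as agonist stimulus; plates incubated 24hr at 37 C and 5% CO2 before a 30min luciferase step.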

[6] = biological target: Estrogen receptor beta (Homo sapiens) (UniProt Q92731); test: qHTS assay to identify small molecule agonists of the estrogen receptor beta (ER-beta) signaling pathway (AID 1259377; active means well fitted activation curve with a large enough effect in the signal ratio in the repeat runs, not every such curve was filed as active; the % refers to the signal ratio)
How it was run: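 A UAS-controlled beta-lactamase reporter in ER-beta-UAS-bla HEK293T cells reports receptor activation. Compounds act for 16 hr at 37C in 2% charcoal-stripped serum, and a FRET substrate is read by fluorescence after 2 hours.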

[7] = biological target: Estrogen receptor beta (Homo sapiens) (UniProt Q92731); test: qHTS assay to identify small molecule antagonists of the estrogen receptor beta (ER-beta) signaling pathway (AID 1259378; active means well fitted inhibition curve with a large enough effect in the signal ratio in the repeat runs, not every such curve was filed as active; the % refers to the signal ratio)
How it was run: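 Antagonist mode: compounds added to beta-lactamase reporter HEK293T ER-beta-UAS cells stimulated with E2 (1nM final), 16 hr at 37C. LiveBLAzer B/G FRET substrate, 2 hours room temperature, fluorescence read-out.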

[8] = qHTS assay to identify small molecule agonists of the androgen receptor (AR) signaling pathway in the presence of an antagonist - cell viability counter screen (AID 1259379);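 further: MDA-kb2 human breast cancer cells carrying an MMTV luciferase reporter; series mostly up to about 92 µM; nearly all actives have a fitted effect of over 25% in size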
How it was run: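 In MDA-kb2 cells (human breast carcinoma, MMTV-luciferase), compounds at 15 concentrations plus 3.0uM nilutamide; 16 hr, 37C, 0% CO2; CellTiter-Fluor fluorescence read for viability.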

[9] = qHTS assay to identify small molecule antagonists of the estrogen receptor beta (ER-beta) signaling pathway - cell viability counter screen (AID 1259382);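 further: HEK293T cells carrying ER-beta-UAS-bla reporter stimulated with estradiol; series mostly up to about 92 µM; nearly all actives have a fitted effect of over 55% in size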
How it was run: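 Tox21 10K library tested in qHTS format on ER-beta-bla HEK293T cells stimulated with 1nM E2; 16 hr treatment at 37C. Same-well CellTiter-Glo luminescence served as the cell viability measure.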

[10] = biological target: Estrogen receptor (Homo sapiens) (UniProt P03372); test: qHTS assay to identify small molecule agonists of the estrogen receptor alpha (ER-alpha) signaling pathway in the presence of an antagonist (AID 1259383; calls by dose curve; further: top concentration of the series differs between compounds; nearly all actives have a fitted effect of over 15% in size)
How it was run: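 In VM7Luc4E2 cells, 4,000 per well, compounds at 15 concentrations were co-incubated 22hr at 37C with 10.0nM final ICI-182,780. Luminescence from the stably transfected 4×ERE-luciferase reporter was recorded 30min after ONE-Glo addition.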

[11] = qHTS assay to identify small molecule agonists or antagonists of the thyroid stimulating hormone receptor (TSHR) signaling pathway - wild type cell line counter screen (AID 1259384; calls by dose curve)
How it was run: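 Counter screen in untransfected Hek293: compounds (15-point titration, triplicate) plus phosphodiesterase inhibitor Ro20-1724 added after 18 h plating; 30 min RT. Intracellular cAMP via competitive d2/cryptate immunoassay, 1 h incubation.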

[12] = biological target: Thyrotropin receptor (Homo sapiens) (UniProt P16473); test: qHTS assay to identify small molecule antagonists of the thyroid stimulating hormone receptor (TSHR) signaling pathway (AID 1259385; calls by dose curve; further: nearly all actives have a fitted effect of over 20% in size)
How it was run: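 Antagonist mode: compound-treated TSHR-expressing HEK293 cells were stimulated with 1.5 ng/mL TSH (final) in presence of Ro20-1724 for 30 min at RT. HTRF cAMP detection after 1 h; each compound tested at 15 concentrations, triplicate.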

[13] = qHTS assay to identify small molecule agonists of the estrogen receptor alpha (ER-alpha) signaling pathway in the presence of an antagonist - cell viability counter screen (AID 1259386);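 further: series mostly up to about 92 µM; cells exposed to compounds for 22 h at 37 °C before the viability read; nearly all actives have a fitted effect of over 30% in size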
How it was run: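 Fluorescent CellTiter-Fluor viability signal from VM7Luc4E2 cells, with the reagent added during the final hour of a 22hr compound exposure at 37C in the presence of 10.0nM ICI-182,780.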

[14] = biological target: Progesterone receptor (Homo sapiens) (UniProt P06401); test: qHTS assay to identify small molecule agonists of the progesterone receptor (PR) signaling pathway (AID 1346784; calls by dose curve; further: nearly all actives have a fitted effect of over 30% in size)
How it was run: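 Agonist mode, quantitative HTS format in a HEK 293T line expressing a UAS-controlled beta-lactamase reporter; 16 hr compound exposure at 37C in 2% charcoal-stripped FBS, then LiveBLAzer B/G FRET fluorescence.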

[15] = biological target: Progesterone receptor (Homo sapiens) (UniProt P06401); test: qHTS assay to identify small molecule antagonists of the progesterone receptor (PR) signaling pathway (AID 1346795; active means well fitted inhibition curve with a large enough effect in the signal ratio in the repeat runs, not every such curve was filed as active; the % refers to the signal ratio)
How it was run: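 HEK293T PR-UAS-bla reporter cells in charcoal-stripped serum (2%) received compound after a 6 hr settling period, followed by R5020 agonist at 1 nM final; 16 hr incubation preceded the FRET substrate step and fluorescence measurement.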

[16] = qHTS assay to identify small molecule agonists of the progesterone receptor (PR) signaling pathway - cell viability counter screen (AID 1346799; calls by dose curve; further: nearly all actives have a fitted effect of over 45% in size)
How it was run: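 Counter screen for cytotoxicity: compound-treated PR-UAS-bla HEK293T cells (16 hr, 37C, 5% CO2) were assayed with CellTiter-Glo, luminescence measured after 30 min at room temperature.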

[17] = qHTS assay to identify small molecule antagonists of the TGF-beta/Smad signaling pathway - cell viability counter screen (AID 1346824); further: nearly all actives have a fitted effect of over 50% in size
How it was run: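 Cytotoxicity counter-screen run in the same wells as the beta-lactamase Smad reporter read: CellTiter-Glo luminescence after 30 min at room temperature. HEK 293T SBE-bla cells had 5 hr compound exposure at 37 C with TGF-beta1 (0.25 ng/mL stock).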

[18] = qHTS assay to identify small molecule agonists of the estrogen receptor beta (ER-beta) signaling pathway - cell viability counter screen (AID 1259380); further: nearly all actives have a fitted effect of over 30% in size
How it was run: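 Viability of ER-beta-UAS-bla HEK293T cells was determined by CellTiter-Glo luminescence following 16 hr treatment with test compounds at 37C.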

[19] = qHTS assay to identify small molecule antagonists of the progesterone receptor (PR) signaling pathway - cell viability counter screen (AID 1346798); further: series mostly up to about 92 µM; nearly all actives have a fitted effect of over 50% in size
How it was run: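 Same-well multiplex: after 16 hr at 37C with compound and R5020 stimulation, HEK293T cells carrying a UAS-bla reporter received LiveBLAzer substrate (2 hr RT), then CellTiter-Glo (30 min RT) for luminescent viability.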

[20] = biological target: Androgen receptor (Homo sapiens) (UniProt P10275); test: qHTS assay to identify small molecule agonists of the androgen receptor (AR) signaling pathway in the presence of an antagonist (AID 1259381; calls by dose curve; further: nearly all actives have a fitted effect of over 15% in size)
How it was run: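 Here, 15-concentration compound series were pin-transferred onto MDA-kb2 MMTV-luciferase cells already dosed with nilutamide (3.0uM final). After 16hr at 37C, ONE-Glo was added and luminescence read 30min later at room temperature.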

Measured: Potency

Sequence of Thyrotropin receptor (Homo sapiens) (P16473 whole entry, looked up): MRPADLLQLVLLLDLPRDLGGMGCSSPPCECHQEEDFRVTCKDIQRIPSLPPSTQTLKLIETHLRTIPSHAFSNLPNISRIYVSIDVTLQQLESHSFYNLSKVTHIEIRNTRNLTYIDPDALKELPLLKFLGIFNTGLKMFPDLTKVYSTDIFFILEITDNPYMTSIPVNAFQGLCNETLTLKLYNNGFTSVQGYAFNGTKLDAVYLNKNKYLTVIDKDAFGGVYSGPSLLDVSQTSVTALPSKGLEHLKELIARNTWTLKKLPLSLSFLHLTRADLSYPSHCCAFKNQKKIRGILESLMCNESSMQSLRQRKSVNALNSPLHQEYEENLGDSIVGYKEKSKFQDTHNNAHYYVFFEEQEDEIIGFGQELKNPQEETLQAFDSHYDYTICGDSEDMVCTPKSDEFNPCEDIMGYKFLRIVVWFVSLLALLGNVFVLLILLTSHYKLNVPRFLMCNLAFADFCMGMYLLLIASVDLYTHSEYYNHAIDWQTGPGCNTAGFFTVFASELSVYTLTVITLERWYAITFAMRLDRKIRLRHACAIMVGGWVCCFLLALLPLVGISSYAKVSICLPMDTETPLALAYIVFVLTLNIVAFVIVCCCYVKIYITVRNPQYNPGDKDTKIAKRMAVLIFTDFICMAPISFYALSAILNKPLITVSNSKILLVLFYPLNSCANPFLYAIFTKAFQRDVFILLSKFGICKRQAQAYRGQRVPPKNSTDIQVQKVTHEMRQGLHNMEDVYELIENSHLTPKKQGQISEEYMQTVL
Sequence of Estrogen receptor beta (Homo sapiens) (Q92731 whole entry, looked up): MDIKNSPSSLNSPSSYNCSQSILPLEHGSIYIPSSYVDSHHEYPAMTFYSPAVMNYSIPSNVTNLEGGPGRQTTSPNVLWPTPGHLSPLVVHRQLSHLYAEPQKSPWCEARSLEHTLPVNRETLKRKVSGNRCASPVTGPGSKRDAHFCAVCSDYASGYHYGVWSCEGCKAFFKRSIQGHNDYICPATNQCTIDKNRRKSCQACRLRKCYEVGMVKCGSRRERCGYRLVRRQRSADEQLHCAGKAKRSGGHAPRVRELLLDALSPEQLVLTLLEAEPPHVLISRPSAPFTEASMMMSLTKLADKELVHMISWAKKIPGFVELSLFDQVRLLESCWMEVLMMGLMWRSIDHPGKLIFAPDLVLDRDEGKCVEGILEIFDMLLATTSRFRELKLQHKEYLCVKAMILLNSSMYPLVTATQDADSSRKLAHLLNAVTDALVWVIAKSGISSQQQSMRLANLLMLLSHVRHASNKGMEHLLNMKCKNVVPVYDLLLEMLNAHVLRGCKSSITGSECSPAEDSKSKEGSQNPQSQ
Sequence of Estrogen receptor (Homo sapiens) (P03372 whole entry, looked up): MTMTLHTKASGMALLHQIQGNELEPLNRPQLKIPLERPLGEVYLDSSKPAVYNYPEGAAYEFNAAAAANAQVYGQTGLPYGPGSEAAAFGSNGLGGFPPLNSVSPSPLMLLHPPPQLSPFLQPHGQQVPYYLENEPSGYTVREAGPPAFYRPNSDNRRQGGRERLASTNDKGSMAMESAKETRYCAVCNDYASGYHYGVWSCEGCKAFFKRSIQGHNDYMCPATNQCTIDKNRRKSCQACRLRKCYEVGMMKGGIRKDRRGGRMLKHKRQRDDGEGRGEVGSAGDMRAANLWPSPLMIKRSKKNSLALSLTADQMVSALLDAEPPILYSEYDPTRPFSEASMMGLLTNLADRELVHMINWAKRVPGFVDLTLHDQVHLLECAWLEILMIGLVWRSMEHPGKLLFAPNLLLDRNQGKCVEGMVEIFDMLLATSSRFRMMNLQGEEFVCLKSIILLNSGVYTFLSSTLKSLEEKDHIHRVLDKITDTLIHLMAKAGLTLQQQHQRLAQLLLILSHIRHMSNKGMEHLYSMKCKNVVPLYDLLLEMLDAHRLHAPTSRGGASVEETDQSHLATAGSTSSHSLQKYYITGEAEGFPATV
Sequence of Progesterone receptor (Homo sapiens) (P06401 whole entry, looked up): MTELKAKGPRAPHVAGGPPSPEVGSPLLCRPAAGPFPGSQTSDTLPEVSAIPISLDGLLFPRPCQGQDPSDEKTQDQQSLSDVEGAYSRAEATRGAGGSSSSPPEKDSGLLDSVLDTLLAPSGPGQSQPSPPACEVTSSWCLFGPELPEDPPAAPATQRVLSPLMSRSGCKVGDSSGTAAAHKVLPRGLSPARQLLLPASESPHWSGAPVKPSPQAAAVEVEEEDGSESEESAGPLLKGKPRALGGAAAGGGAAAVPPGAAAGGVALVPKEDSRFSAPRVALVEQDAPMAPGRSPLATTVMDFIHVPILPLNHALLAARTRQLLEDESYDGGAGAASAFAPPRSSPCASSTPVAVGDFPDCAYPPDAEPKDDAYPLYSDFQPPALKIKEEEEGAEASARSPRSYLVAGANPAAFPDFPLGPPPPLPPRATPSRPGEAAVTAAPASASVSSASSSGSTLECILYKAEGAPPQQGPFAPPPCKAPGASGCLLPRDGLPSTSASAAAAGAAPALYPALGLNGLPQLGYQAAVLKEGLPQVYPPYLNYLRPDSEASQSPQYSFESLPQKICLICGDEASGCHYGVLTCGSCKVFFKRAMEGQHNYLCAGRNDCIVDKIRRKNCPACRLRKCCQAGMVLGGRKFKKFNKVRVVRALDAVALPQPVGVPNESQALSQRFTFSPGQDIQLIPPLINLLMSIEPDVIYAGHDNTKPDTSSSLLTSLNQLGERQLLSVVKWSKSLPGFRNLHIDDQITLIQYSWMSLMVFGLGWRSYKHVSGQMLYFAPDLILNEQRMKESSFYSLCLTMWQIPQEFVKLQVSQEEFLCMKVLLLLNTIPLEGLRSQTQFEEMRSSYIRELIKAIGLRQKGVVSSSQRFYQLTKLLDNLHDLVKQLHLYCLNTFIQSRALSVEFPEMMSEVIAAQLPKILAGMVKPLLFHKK
Sequence of Androgen receptor (Homo sapiens) (P10275 whole entry, looked up): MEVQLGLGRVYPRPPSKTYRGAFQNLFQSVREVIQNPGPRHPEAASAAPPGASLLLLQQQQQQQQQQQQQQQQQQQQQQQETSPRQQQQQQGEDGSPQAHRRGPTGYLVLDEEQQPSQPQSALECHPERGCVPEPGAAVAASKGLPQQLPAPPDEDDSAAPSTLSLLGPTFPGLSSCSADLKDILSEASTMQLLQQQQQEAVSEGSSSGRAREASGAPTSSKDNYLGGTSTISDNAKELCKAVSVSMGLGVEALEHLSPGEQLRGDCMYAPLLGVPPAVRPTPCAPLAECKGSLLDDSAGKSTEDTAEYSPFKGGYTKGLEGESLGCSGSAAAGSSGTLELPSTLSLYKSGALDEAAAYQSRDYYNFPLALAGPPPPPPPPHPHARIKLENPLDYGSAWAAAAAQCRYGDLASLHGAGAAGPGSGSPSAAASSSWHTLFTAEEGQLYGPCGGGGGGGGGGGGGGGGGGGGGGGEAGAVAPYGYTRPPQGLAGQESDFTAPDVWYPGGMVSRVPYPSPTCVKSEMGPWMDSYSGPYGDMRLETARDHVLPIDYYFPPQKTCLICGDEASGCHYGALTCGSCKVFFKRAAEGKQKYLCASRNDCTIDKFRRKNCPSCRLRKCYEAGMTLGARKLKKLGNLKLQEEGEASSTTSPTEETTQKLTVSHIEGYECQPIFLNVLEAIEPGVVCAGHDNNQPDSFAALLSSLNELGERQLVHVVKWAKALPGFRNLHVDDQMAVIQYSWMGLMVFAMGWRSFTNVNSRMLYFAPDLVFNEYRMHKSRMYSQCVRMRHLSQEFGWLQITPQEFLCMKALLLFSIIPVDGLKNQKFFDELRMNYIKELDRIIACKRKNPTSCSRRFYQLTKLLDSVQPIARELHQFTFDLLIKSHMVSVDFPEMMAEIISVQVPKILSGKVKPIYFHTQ

C[n+]1ccccc1/C=N/O
not listed: [18] | [19] | [20]
inactive: all other assays above

CC(=O)OCC(=O)[C@@]1(O)CC[C@H]2[C@@H]3CCC4=CC(=O)C=C[C@]4(C)[C@H]3[C@@H](O)C[C@@]21C
not listed: [7] | [11] | [12] | [14] | [15] | [16] | [20]
inactive: all other assays above

CC(=O)c1c(C)cc(C(C)(C)C)cc1C
not listed: [10] | [11] | [12] | [15] | [16] | [20]
inactive: all other assays above

O=C(O)/C=C(\CC(=O)O)C(=O)O
not listed: [9] | [18] | [20]
inactive: all other assays above

CN1CCN(C(=O)C2CCCCC2)CC1
not listed: [9] | [15] | [20]
inactive: all other assays above

CNC(=O)c1c(I)c(NC(C)=O)c(I)c(C(=O)O)c1I
not listed: [10] | [11] | [12] | [20]
inactive: all other assays above

Cc1ccc2cccnc2c1
not listed: [11] | [12] | [17] | [18]
inactive: all other assays above

COc1cc(C(=O)NC2CCCNC2)cc(OC)c1OC (configuration not stated)
not listed: [10] | [16] | [20]
inactive: all other assays above
